Compounds without any hit were thinned out: in the full panel of roughly 83,000, 20% have a hit.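 Step 1: grow cells in 96-well plates. Step 2: add test compound at a single concentration. Step 3: incubate 48 h. Step 4: record percent growth.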 Unmarked numbers belong to inactive results. Calls of active or inactive are those of the source. How the source made its calls: active means growth percent below 10; inactive means the rest.
Legend:
Assay in all cases: NCI-60 one-dose screen, 48 h (100 = growth as untreated, 0 = no growth, -100 = all killed)
Conditions in all cases: 10 µM unless noted
[1] = tested on: HCT-15 colon
[2] = tested on: HT29 colon
[3] = tested on: SNB-75 CNS
[4] = tested on: SNB-19 CNS
[5] = tested on: U251 CNS
[6] = tested on: PC-3 prostate
[7] = tested on: SK-MEL-5 melanoma
[8] = tested on: UACC-62 melanoma
[9] = tested on: LOX IMVI melanoma
[10] = tested on: SK-MEL-28 melanoma
[11] = tested on: SK-MEL-2 melanoma
[12] = tested on: EKVX NSCLC
[13] = tested on: SN12C renal
[14] = tested on: UO-31 renal
[15] = tested on: TK-10 renal
[16] = tested on: ACHN renal
[17] = tested on: CAKI-1 renal
[18] = tested on: A498 renal
[19] = tested on: CCRF-CEM leukemia
[20] = tested on: MOLT-4 leukemia

Structure (SMILES)	growth [1] [%]	growth [2]	growth [3] [%]	growth [4] [%]	growth [5] [%]	growth [6] [%]	growth [7] [%]	growth [8] [%]	growth [9]	growth [10] [%]	growth [11] [%]	growth [12] [%]	growth [13] [%]	growth [14] [%]	growth [15] [%]	growth [16]	growth [17] [%]	growth [18] [%]	growth [19] [%]	growth [20]
Nc1nc(CSc2n[nH]c(N)n2)nc(Nc2ccccc2)n1	94.2	106%	82.2	101	99.9	101	101	91.9	98.3%	100	106	96.1	101	87.2	99.1	98.6%	87.6	89.3	45.9	107%
FC(F)(F)Sc1ccc(/C=C/c2cc(/C=C/c3ccc(SC(F)(F)F)cc3)n(-c3ccccc3)n2)cc1	100	95.3%	82	92.6	90.4	84.2	98.3	84.5	97.1%	109	101	93.9	100	76.7	100	93.9%	78.5	86.8	94.7	95.6%
c1ccc(Cc2cccc[n+]2C(c2ccccc2)c2ccccc2)cc1	93.1	31.8%	50.8	58.1	42.5	35.8	14.5	37.7	58.2%	41.6	11.6	30	71.5	82.7	62.9	94.7%	94.4	90.1	48.6	59.3%
CC(=NCc1ccccc1)c1ccc(O)cc1O	101	104%	83.2	103	101	81.7	95	88.1	94.1%	103	107	111	91.8	81.7	92.8	96.6%	107	100	85	89.7%
CN(C)CCN1C(=O)c2c(c3c4ccccc4n4c3c3c2c2ccccc2n3C2CC(O)C(O)C4(C)O2)C1=O (stereo not given)	15.5	6.62% (active)	23.3	17.1	17.9	30.2	34.4	21.8	1.87% (active)	64.5	32.6	46.8	22.1	24.1	24.6	-12.6% (active)	19.6	32	31.1	0.948% (active)
CC(=O)N1N=C(c2ccc(F)cc2)CC1c1sc(N(C)Cc2ccccc2)nc1Cl (stereo not given)	88.5	94.4%	92.3	101	98.5	86.3	103	81.2	96.4%	114	96.1	87.4	106	74.6	112	102%	83.9	104	96.4	99.7%
NCCOCCOc1ccccc1	104	97.6%	106	106	96.1	90.5	114	102	102%	107	101	106	103	86.8	90.9	106%	88.3	97.3	91.9	101%
